Data on ten molecules can be found in PubChem BioAssay (Tox21).

Experiment [1] is described as follows: qHTS assay to identify small molecule agonists of the peroxisome proliferator-activated receptor delta (PPARd) signaling pathway - cell viability counter screen (AID 743211). Also: nearly all actives have a fitted effect of over 55% in size. Also: potency is read from the fitted curve at half-maximal effect. The method in brief: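 Tox21 library compounds, delivered in DMSO, were incubated 17 h with PPARd-bla HEK293H cells; cytotoxicity was taken from CellTiter-Glo luminescence read 30 min after reagent addition.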

Experiment [2] can be described thus: qHTS assay to identify small molecule antagonists of the peroxisome proliferator-activated receptor delta (PPARd) signaling pathway - cell viability counter screen (AID 743213). Also: nearly all actives have a fitted effect of over 50% in size. Also: potency is read from the fitted curve at half-maximal effect. The procedure, abridged: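 Agonist-stimulated (L165041, 300 nM final) HEK293H PPARd UAS-bla cells are exposed to compounds for 17 h at 37 C, and ATP-based luminescence (CellTiter-Glo) from the same wells reports cytotoxicity.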
A general note: In qHTS, concentration-response curves come from the screen itself.

Experiment [3] addresses Bile acid receptor (Homo sapiens) (UniProt Q96RI1). The experiment is described as follows: qHTS assay to identify small molecule antagonists of the farnesoid-X-receptor (FXR) signaling pathway (AID 743217; active = well fitted inhibition curve with a large enough effect in the signal ratio in the repeat runs, not every such curve was filed as active; the % refers to the signal ratio; also: potency is read from the fitted curve at half-maximal effect). The method in brief: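 Cells carrying a UAS-driven beta-lactamase reporter (GeneBLAzer FXR-UAS-bla HEK 293T) were plated and rested 5 h at 37 °C. Compounds in DMSO were added alongside chenodeoxycholic acid agonist at 50 uM final and left 16 h at 37 °C before FRET substrate readout.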

A short description of experiment [4]: qHTS assay to identify small molecule agonists of the farnesoid-X-receptor (FXR) signaling pathway - cell viability counter screen (AID 743218). Also: nearly all actives have a fitted effect of over 45% in size. Also: potency is read from the fitted curve at half-maximal effect. The method in brief:
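Cells were seeded, left 5 h at 37 C and 5% CO2, then dosed with compound in DMSO for 16 h. After the beta-lactamase FRET read, CellTiter-Glo was added and luminescence measured 30 min later.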

Experiment [5] addresses Bile acid receptor (Homo sapiens) (UniProt Q96RI1). The experiment in a line: qHTS assay to identify small molecule agonists of the farnesoid-X-receptor (FXR) signaling pathway (AID 743220; active = well fitted activation curve with a large enough effect in the signal ratio in the repeat runs, not every such curve was filed as active; the % refers to the signal ratio). The procedure, abridged:
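FXR-UAS-bla HEK 293T cells carrying a UAS-driven beta-lactamase reporter were plated for 5 h at 37C/5% CO2, then exposed to DMSO-dissolved Tox21 10K compounds for 16 h at 37C. A LiveBLAzer B/G FRET substrate was loaded for 2 h at room temperature before fluorescence reading.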

A short description of experiment [6]: qHTS assay to identify small molecule antagonists of the farnesoid-X-receptor (FXR) signaling pathway - cell viability counter screen (AID 743221; active = well fitted cell-killing curve with a large enough effect in the repeat runs, not every such curve was filed as active; also: nearly all actives have a fitted effect of over 50% in size; also: potency is read from the fitted curve at half-maximal effect). The method in brief:
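Cytotoxicity is taken from ATP luminescence (CellTiter-Glo, 30 min, room temperature) in FXR-bla HEK 293T cells previously incubated 16 h at 37 C with compound and chenodeoxycholic acid at 50 uM final.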

For experiment [7], the target named is Vitamin D3 receptor (Homo sapiens) (UniProt P11473). The experiment in a line: qHTS assay to identify small molecule agonists of the vitamin D receptor (VDR) signaling pathway (AID 743222; calls by dose curve). The procedure, abridged:
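Cells carrying a VDR-driven beta-lactamase reporter are seeded at 2,000 per well and rested 4 h. Compounds in DMSO are added for 16 h at 37C, and FRET substrate fluorescence is measured after 2 h at room temperature.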

A short description of experiment [8]: qHTS assay to identify small molecule agonists of the vitamin D receptor (VDR) signaling pathway - cell viability counter screen (AID 743224). Also: nearly all actives have a fitted effect of over 50% in size. Also: potency is read from the fitted curve at half-maximal effect. The method in brief: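 Cells: VDR-bla, 2,000/well, settled 4 h. Treatment: compounds in DMSO, 16 h, 37C/5% CO2. Readout: CellTiter-Glo luminescence after 30 min RT.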
Experiment [9] is described as follows: qHTS assay to identify small molecule antagonists of the vitamin D receptor (VDR) signaling pathway - cell viability counter screen (AID 743225). Also: nearly all actives have a fitted effect of over 50% in size. Also: potency is read from the fitted curve at half-maximal effect. The method in brief:
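Same-well multiplex: following 16 h treatment of HEK 293T cells carrying a UAS-driven beta-lactamase reporter with compound and agonist (3 nM final), and a 2 h FRET substrate step, CellTiter-Glo was added and luminescence read after 30 min.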

Experiment [10] in a line: qHTS assay to identify small molecule agonists of the NFkB signaling pathway - cell viability counter screen (AID 1159515; calls by dose curve; also: nearly all actives have a fitted effect of over 55% in size; also: potency is read from the fitted curve at half-maximal effect). The procedure, abridged: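 Cells are seeded (2,000 NFkB-bla ME-180 per well), rested overnight, and dosed with DMSO-dissolved compounds for 5 hr at 37 C. Viability is then read by CellTiter-Glo luminescence after 30 min at room temperature.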
Experiment [11] is described as follows: qHTS assay to identify small molecule agonists of the endoplasmic reticulum stress response signaling pathway - cell viability counter screen (AID 1159517; calls by dose curve; also: nearly all actives have a fitted effect of over 50% in size; also: potency is read from the fitted curve at half-maximal effect). The procedure, abridged:
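Cpd-treated ESRE-bla HeLa (5 hr, 37 C) → LiveBLAzer 2 hr RT → CellTiter-Glo 30 min RT → luminescence.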

Experiment [12] is described as follows: qHTS assay to identify small molecule antagonists of the retinoid-related orphan receptor gamma (ROR-gamma) signaling pathway - cell viability counter screen (AID 1159520). Also: nearly all actives have a fitted effect of over 50% in size. Also: potency is read from the fitted curve at half-maximal effect. The method in brief: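 Tet-on ROR gamma CHO cells (1,000/well) were plated 4 hr, given compounds in DMSO for 2 hr at 37 C, then induced with 1 uM final doxycycline for 16 hr. Viability was read as ATP by CellTiter-Glo luminescence after 30 min.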

The target of experiment [13] is Peroxisome proliferator-activated receptor delta (Homo sapiens) (UniProt Q03181). The experiment is described as follows: qHTS assay to identify small molecule agonists of the peroxisome proliferator-activated receptor delta (PPARd) signaling pathway (AID 743212; calls by dose curve). The method in brief: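 Cells expressing a UAS-driven beta-lactamase reporter (PPARd-bla HEK293H) were given test compounds after a 5 h settle and kept at 37 C. Reporter activity was then measured as FRET fluorescence using LiveBLAzer B/G substrate.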
Sequence of Peroxisome proliferator-activated receptor delta (Homo sapiens) (Q03181 whole entry, looked up): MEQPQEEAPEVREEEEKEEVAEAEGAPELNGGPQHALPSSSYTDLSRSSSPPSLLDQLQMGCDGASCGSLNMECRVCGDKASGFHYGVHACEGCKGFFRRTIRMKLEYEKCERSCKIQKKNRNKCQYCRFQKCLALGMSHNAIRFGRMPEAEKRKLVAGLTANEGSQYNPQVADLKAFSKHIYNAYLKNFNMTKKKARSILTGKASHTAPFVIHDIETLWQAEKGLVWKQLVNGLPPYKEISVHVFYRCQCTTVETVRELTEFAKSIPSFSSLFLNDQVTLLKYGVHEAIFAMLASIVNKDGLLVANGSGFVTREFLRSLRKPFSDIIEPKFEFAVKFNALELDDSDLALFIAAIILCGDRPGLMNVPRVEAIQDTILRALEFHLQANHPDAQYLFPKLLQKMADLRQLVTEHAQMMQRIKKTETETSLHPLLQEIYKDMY

For experiment [14] the target is unchanged. The experiment is described as follows: qHTS assay to identify small molecule antagonists of the peroxisome proliferator-activated receptor delta (PPARd) signaling pathway (AID 743215; active = well fitted inhibition curve with a large enough effect in the signal ratio in the repeat runs, not every such curve was filed as active; the % refers to the signal ratio; also: series mostly up to about 62 µM). The procedure, abridged:
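Cells: HEK293H with a UAS-driven beta-lactamase reporter responsive to PPARd. Compounds were co-added with L165041 (300 nM, final) and incubated 17 h at 37 C before a 2 h room-temperature FRET substrate step and fluorescence reading.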

The target of experiment [15] is Nuclear receptor ROR-gamma (Homo sapiens) (UniProt P51449). The experiment in a line: qHTS assay to identify small molecule antagonists of the retinoid-related orphan receptor gamma (ROR-gamma) signaling pathway (AID 1159521; also: nearly all actives have a fitted effect of over 50% in size; also: potency is read from the fitted curve at half-maximal effect). The procedure, abridged:
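Inducible-expression reporter assay: doxycycline (1 uM final) switched on RORγ in CHO cells bearing a ROR response element-luciferase construct, with test compounds present from 2 h beforehand. Decreased luminescence after 16 h defined antagonist activity.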

The nature of experiment [16]: qHTS assay to identify small molecule agonists of the AP-1 signaling pathway (AID 1159526; calls by dose curve).
Experiment [17] deals with Retinoic acid receptor RXR-alpha (Homo sapiens) (UniProt P19793). The experiment is described as follows: qHTS assay to identify small molecule agonists of the RXR signaling pathway (AID 1159527; calls by dose curve; also: nearly all actives have a fitted effect of over 35% in size). The procedure, abridged: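 Compounds in DMSO were added to RXR-alpha-UAS-bla HEK 293T cells kept in 2% charcoal-stripped serum, and incubated 16 hr at 37 C with 5% CO2. Reporter signal came from a 2 hr B/G FRET substrate step.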
Sequence of Retinoic acid receptor RXR-alpha (Homo sapiens) (P19793 whole entry, looked up): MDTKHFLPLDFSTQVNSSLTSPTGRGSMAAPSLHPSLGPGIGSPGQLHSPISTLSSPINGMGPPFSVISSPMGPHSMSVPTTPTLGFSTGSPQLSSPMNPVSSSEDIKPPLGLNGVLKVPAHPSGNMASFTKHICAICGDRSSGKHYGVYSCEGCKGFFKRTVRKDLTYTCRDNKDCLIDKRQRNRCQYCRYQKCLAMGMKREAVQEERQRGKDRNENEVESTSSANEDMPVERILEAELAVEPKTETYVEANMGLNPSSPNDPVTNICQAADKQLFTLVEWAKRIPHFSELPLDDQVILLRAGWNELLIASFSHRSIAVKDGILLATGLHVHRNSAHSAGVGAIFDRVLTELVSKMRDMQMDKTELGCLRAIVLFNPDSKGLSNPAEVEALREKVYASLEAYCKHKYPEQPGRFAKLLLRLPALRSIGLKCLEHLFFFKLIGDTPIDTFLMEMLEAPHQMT

Experiment [18] concerns the target Vitamin D3 receptor (Homo sapiens) (UniProt P11473). The experiment in a line: qHTS assay to identify small molecule antagonists of the vitamin D receptor (VDR) signaling pathway (AID 743223; active = well fitted inhibition curve with a large enough effect in the signal ratio in the repeat runs, not every such curve was filed as active; the % refers to the signal ratio). The method in brief: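 Quantitative HTS in VDR-bla reporter cells stimulated with 1alpha,25-dihydroxyvitamin D3, 3 nM final. Compound exposure 16 h, 37C, 5% CO2. Read-out: beta-lactamase FRET substrate fluorescence, 2 h RT.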

The nature of experiment [19]: qHTS assay to identify small molecule agonists of the AP-1 signaling pathway - cell viability counter screen (AID 1159525; calls by dose curve; also: nearly all actives have a fitted effect of over 55% in size). The method in brief:
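Each titration point was normalised to DMSO and tetra n-octyl ammonium bromide controls. The read was Cell Titer Glo luminescence after 30 min at RT, following 5 h compound exposure of ME-180 AP-1-bla cells at 37 °C.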

Structures are written as SMILES. Values joined by “and” are separate entries in the source; they are usually repeats but may differ in a detail not shown here. Equal entries are not always repeated. Records with an inconclusive call do not appear. Values without a mark were called inactive. Active and inactive are the calls of the source. Unless noted, calls follow the shape of the dose curve; as a rule, active = well fitted curve in the direction sought with a large enough effect in the repeat runs; inconclusive = weak or mixed curves; inactive = no such curve, though single readings can be large; an effect the other way counts as inactive or inconclusive.

Sequence of Bile acid receptor (Homo sapiens) (Q96RI1 whole entry, looked up): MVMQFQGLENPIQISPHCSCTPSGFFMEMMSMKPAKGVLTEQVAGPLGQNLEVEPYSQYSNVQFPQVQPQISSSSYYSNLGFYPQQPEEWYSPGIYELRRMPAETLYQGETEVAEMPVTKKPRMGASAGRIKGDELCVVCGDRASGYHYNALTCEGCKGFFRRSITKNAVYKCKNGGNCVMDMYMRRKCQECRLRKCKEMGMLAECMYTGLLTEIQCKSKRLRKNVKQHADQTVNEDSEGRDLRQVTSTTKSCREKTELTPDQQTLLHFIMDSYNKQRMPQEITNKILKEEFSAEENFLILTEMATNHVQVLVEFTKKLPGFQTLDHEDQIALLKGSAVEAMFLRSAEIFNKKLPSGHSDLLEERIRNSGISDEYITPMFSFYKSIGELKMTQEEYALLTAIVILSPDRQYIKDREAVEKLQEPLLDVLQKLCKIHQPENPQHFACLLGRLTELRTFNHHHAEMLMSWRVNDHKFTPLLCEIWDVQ
Sequence of Vitamin D3 receptor (Homo sapiens) (P11473 whole entry, looked up): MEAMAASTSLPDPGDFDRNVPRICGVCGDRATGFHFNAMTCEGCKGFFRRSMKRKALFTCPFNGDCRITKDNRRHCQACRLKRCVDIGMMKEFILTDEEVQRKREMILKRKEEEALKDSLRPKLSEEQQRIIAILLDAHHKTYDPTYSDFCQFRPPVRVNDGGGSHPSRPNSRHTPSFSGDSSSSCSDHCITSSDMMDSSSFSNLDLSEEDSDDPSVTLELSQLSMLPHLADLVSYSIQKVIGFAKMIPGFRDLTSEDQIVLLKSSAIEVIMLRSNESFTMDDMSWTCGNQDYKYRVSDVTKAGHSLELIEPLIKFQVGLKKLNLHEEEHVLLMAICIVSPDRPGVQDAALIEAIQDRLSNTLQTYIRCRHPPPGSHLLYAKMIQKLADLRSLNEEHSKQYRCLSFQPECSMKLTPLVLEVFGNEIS

On to `CN(C)c1ccc(C(=C2C=CC(=[N+](C)C)C=C2)c2ccc(N(C)C)cc2)cc1`, for which the Potency is 6.88 µM (active) and 7.76 µM (active) and 8.41 µM (active) in experiment [1]; 17.3 µM (active) and 17.4 µM (active) and 6.68 µM (active) in experiment [2]; 16.8 µM (active) in experiment [3]; 10.9 µM (active) and 19.5 µM (active) and 10.6 µM (active) in [4]; 21.8 µM (active) and 27.5 µM (active) and 13.3 µM (active) in experiment [6]; 4.87 µM (active) and 4.9 µM (active) and 11.9 µM (active) in experiment [8]. Moreover, the Potency in experiment [9] was 9.72 µM (active) and 21.9 µM (active) and 19 µM (active); in [10] it was 24.4 µM (active); in [11], 12.3 µM (active) and 9.52 µM (active); in [12], 6.08 µM (active) and 13.7 µM (active) and 5.31 µM (active). Besides, the Potency entry in [5] and in experiment [7] was “inactive” throughout.
On to `CCCNCCC`, for which the Potency result in experiment [13], in [2], in experiment [14], in experiment [3], in experiment [4] and in experiment [5] was “inactive” throughout. Besides, the Potency result in experiment [6], in [7], in [8], in experiment [9], in experiment [10] and in experiment [11] was “inactive” each time. The Potency entry in experiment [15], in experiment [16] and in [17] was “inactive” throughout.
Take `CCCCCCCCCCCCCCCC[N+](C)(C)CC`: the Potency in experiment [1] was 21.9 µM (active) and 29.8 µM (active); in [2], 17.4 µM (active) and 21.1 µM (active); in experiment [4], 31 µM (active) and 29.8 µM (active); in [6], 43.8 µM (active) and 29.8 µM (active); in experiment [9] it was 13.8 µM (active) and 23.9 µM (active); in [10], 21.3 µM (active). Besides, the Potency is 24.6 µM (active) in experiment [11]; 61.3 µM (active) and 23.7 µM (active) in experiment [12]; 17.3 µM (active) and 2.98 µM (active) in experiment [15]. For the same molecule, the Potency entry in experiment [5] is “inactive”.
Regarding `O=C1NC(=O)[C@@H]2CC=CC[C@H]12`, the Potency entry in [1], in experiment [2], in experiment [3], in experiment [5], in experiment [7] and in experiment [18] was “inactive” each time. Besides, the Potency result in experiment [8], in experiment [10], in experiment [11], in experiment [12] and in experiment [16] was “inactive” in each case. The Potency in experiment [4] is 21.9 µM (active); in experiment [15], 54.5 µM (active).
For `C#Cc1ccc(-c2ccccc2F)cc1`, the Potency entry in experiment [1], in experiment [13], in [14], in experiment [3], in [4] and in experiment [5] was “inactive” throughout. Besides, the Potency result in experiment [8], in experiment [9], in [10], in experiment [11], in [16] and in experiment [17] was “inactive” in each case.
Take `Cc1cccc(C(=O)O)c1O`: the Potency entry in experiment [13], in experiment [2], in experiment [14], in experiment [3], in experiment [4] and in [5] was “inactive” each time. The Potency entry in experiment [7], in experiment [18], in experiment [8], in experiment [9], in experiment [10] and in experiment [11] was “inactive” throughout. Also, the Potency entry in experiment [15], in [19], in experiment [16] and in experiment [17] was “inactive” in each case.
Turning to `CC1(C)CCC[C@]2(C)[C@H]3CCO[C@]3(C)CC[C@@H]12`, the Potency entry in experiment [1], in experiment [13], in experiment [2], in experiment [14], in experiment [4] and in experiment [6] was “inactive” in each case. The Potency entry in experiment [7], in experiment [18], in [8], in [9], in [10] and in experiment [11] was “inactive” in each case. Moreover, the Potency entry in [15], in experiment [16] and in [17] was “inactive” in each case.
Regarding `Nc1ccc(C(=O)O)c(O)c1`, the Potency result in experiment [1], in experiment [13], in experiment [2], in experiment [14], in [3] and in [4] was “inactive” in each case. For the same molecule, the Potency entry in experiment [5], in experiment [6], in experiment [7], in experiment [18], in experiment [8] and in experiment [9] was “inactive” in each case. Besides, the Potency entry in [10], in [11], in experiment [12], in experiment [19], in experiment [16] and in [17] was “inactive” throughout.
Take `COCCOc1cc2cc(C(=O)NC3CCN(C(C)C)CC3)n(CC(=O)Nc3ccc(Cl)cn3)c2cn1`: the Potency result in experiment [1], in experiment [4], in [6], in experiment [7], in [8] and in experiment [9] was “inactive” throughout. For the same molecule, the Potency result in [10], in experiment [11], in [12], in [19], in experiment [16] and in [17] was “inactive” throughout.
In the case of `CCC(COC(=O)CCS)(COC(=O)CCS)COC(=O)CCS`, the Potency entry in experiment [1], in [13], in experiment [2], in [14], in [3] and in experiment [4] was “inactive” throughout. The Potency result in [5], in experiment [6], in experiment [7], in [18], in [8] and in experiment [9] was “inactive” in each case. Moreover, the Potency result in [10], in [11], in [12], in experiment [19], in experiment [16] and in experiment [17] was “inactive” in each case.
